Measured values from the supplement of paper PMC3334620.
The full ranking holds about 33,000 sequences; the median of “E-score (-0.5 to 0.5)” is about -0.035, and the highest 2% start at about 0.35. The list comes from a sample in which the highest values are over-represented; it also holds similar and randomly drawn sequences.

target: T1, Pdr3 (UniProt P33200); test: PBM E-score (8-mer binding enrichment) (E-score (-0.5 to 0.5)); higher = stronger / more preferred TF binding; conditions: protein concentration: 200 nM; construct: GST-full length
T1 sequence: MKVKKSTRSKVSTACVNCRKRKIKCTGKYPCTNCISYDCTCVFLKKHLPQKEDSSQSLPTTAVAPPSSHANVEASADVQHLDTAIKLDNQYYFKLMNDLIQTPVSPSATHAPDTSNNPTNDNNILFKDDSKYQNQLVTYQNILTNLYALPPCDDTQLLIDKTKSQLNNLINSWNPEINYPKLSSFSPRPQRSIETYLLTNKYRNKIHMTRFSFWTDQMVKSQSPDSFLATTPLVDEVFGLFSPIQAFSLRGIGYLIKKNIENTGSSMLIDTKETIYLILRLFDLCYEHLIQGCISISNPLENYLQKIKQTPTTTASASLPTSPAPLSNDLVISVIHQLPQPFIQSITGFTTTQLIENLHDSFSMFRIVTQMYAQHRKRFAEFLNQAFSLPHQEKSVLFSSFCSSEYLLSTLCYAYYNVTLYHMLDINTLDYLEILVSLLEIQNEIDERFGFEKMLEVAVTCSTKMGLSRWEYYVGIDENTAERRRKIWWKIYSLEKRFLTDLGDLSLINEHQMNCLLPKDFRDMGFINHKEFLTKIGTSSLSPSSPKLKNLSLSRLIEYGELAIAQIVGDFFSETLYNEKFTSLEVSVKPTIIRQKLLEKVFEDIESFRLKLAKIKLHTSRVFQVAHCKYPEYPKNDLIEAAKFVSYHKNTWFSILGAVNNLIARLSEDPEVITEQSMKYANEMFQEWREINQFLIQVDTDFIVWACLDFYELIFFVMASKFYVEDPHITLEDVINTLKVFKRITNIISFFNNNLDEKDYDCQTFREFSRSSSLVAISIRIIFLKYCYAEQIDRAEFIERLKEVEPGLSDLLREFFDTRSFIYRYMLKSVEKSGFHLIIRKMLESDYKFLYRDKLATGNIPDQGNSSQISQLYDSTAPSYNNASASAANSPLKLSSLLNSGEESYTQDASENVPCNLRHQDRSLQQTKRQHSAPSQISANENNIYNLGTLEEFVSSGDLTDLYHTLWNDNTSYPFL
In short: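 Yeast transcription factors, full-length or as DNA-binding domains, were expressed with a GST tag using PURExpress in vitro transcription/translation. At about 100-200 nM they were applied to universal all-10-mer Agilent arrays, double-stranded by primer extension on fresh or once-stripped slides. Fluorescent anti-GST detected bound protein, and masliner normalised the scans. E-scores for ungapped eight-base words, pooled with reverse complements, came from the Universal PBM Analysis Suite.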

| Sequence | PBM E-score |
| --- | --- |
| AACCCGGA | 0.384 |
| GTGGGAAA | -0.0227 |
| AACAACAC | 0.0662 |
| CCGGGTGA | 0.404 |
| AAATCCAT | 0.17 |
| CAATCCGG | 0.394 |
| CGCGGAAA | 0.476 |
| CTGCGGAC | 0.1 |
| CGCGGAAG | 0.454 |
| CGTGTTCA | -0.0434 |
| GCCACGGC | 0.0607 |
| CCCCAACA | -0.274 |
| CCGCCGCA | 0.202 |
| CCAACCGC | 0.146 |
| CATCCCAG | -0.106 |
| CGGGGGCC | 0.142 |
| CACGGACA | 0.355 |
| GTAAAAAC | -0.132 |
| ATTACTAA | -0.0285 |
| CTGCGGGC | 0.218 |
| CACCGCGG | 0.452 |
| AAATCTAT | -0.00749 |

| Sequence | PBM E-score |
| --- | --- |
| CGCCTCCG | 0.295 |
| AGCGAAGG | -0.0572 |
| GTCTTCAA | -0.189 |
| ACGGCGGA | 0.314 |
| CGCTACCG | 0.141 |
| TAGGGTGA | 0.00768 |
| ACTCGGAA | 0.427 |
| CCCGGGCC | 0.397 |
| CTCTATGC | -0.0609 |
| ATTTTCTA | -0.183 |
| ACCGTCAA | -0.00477 |
| AAGCGCGT | -0.113 |
| ACCCATCA | -0.129 |
| CCCCCGCG | 0.349 |
| TAGTTGGA | -0.0882 |
| CCATTCCG | 0.425 |
| CGTTTTAG | -0.195 |
| CCTGCAGA | -0.0209 |
| AACCCGGT | 0.258 |
| GCCGCCGA | 0.292 |
| ACCACGGC | 0.135 |
| CAATTCCC | 0.133 |

| Sequence | PBM E-score |
| --- | --- |
| GGGAAGAC | -0.0964 |
| ATGCGGAG | 0.0777 |
| AGAACCGA | 0.0498 |
| CATTTCCC | 0.203 |
| ACCCGGGA | 0.448 |
| ACCGCCCC | 0.148 |
| CAAGGCGA | -0.174 |
| ATAGCGTC | -0.153 |
| ATGGTGAC | -0.245 |
| CCCGCCAC | 0.254 |
| CCGTGGAG | 0.382 |
| GCCGGCTA | 0.248 |
| CCACGGGA | 0.325 |
| CGGAACAA | 0.476 |
| CGTTTGCA | 0.0843 |
| GCGGATCA | 0.296 |
| CATCCCCA | -0.0591 |
| ATAGTTAA | -0.038 |
| ATCCCCGG | 0.386 |
| CACTCAAC | -0.0691 |
| AGGCGGAA | 0.35 |
| AATTCGGG | 0.153 |

| Sequence | PBM E-score |
| --- | --- |
| ACGTCCCG | 0.279 |
| GCGTACGA | -0.0757 |
| ACGGGCCA | 0.117 |
| AATGCCGA | 0.219 |
| AGCCGCGG | 0.485 |
| GGGAAAGA | 0.0836 |
| AATTCGAA | -0.148 |
| CCACTGCA | -0.0534 |
| AACGGACT | 0.0833 |
| GCCGTGGA | 0.258 |
| CGGATCGC | 0.279 |
| ACTGGGCG | -0.018 |
| CAGGGGGA | -0.286 |
| AATGAAAC | 0.059 |
| CCGGACGA | 0.36 |
| AACGGAGC | 0.275 |
| AGAAAGTG | -0.177 |
| TCCATCAA | 0.0544 |
| GATTCCGC | 0.455 |
| AGGCCTTA | -0.254 |
| AAATCCGT | 0.246 |
| GGGGATGA | 0.0246 |

| Sequence | PBM E-score |
| --- | --- |
| ACTTAACC | -0.166 |
| ATTAGGGG | -0.0731 |
| TAAACGAA | -0.0987 |
| CAGTCTTC | -0.147 |
| TAGGAAGA | -0.204 |
| ACGGTAGT | -0.00668 |
| ATACTCCC | 0.127 |
| GGCGGATA | 0.287 |
| CGGAGCCC | 0.208 |
| CCCACCGG | 0.248 |
| ACCAGAAA | -0.105 |
| CCAGTGCC | -0.1 |
| CCGGGAGG | 0.334 |
| CCGGCACG | 0.279 |
| GAATCGGA | 0.36 |
| GAACCCTA | -0.0298 |
| ACAACACG | 0.0551 |
| AGCCAGCT | -0.164 |
| CTTCATCC | -0.00929 |
| CCGGTTCC | 0.426 |
| AAGCCGTC | 0.178 |
